Only some compounds are listed: those with a hit (about 1.8% of all), similar ones and a draw of the others.
Neddyl block: blocks human cullin neddylation. P61081+Q13564. TR-FRET cullin neddylation, biochemical. inhibition, % at 25 µM. hit rate 0.58% among 360,000. AID 651699; in the data active = inhibition above about 36%
HDAC3 inhib: inhibitors of human histone deacetylase 3. O15379. recombinant HDAC3, fluorogenic peptide/trypsin coupled, fluorescence. inhibition, % at 8.3 µM. hit rate 0.15% among 320,000. AID 2718; in the data active = inhibition above about 26%, passing the limit was not always enough
Target sequence (O15379 whole entry, looked up): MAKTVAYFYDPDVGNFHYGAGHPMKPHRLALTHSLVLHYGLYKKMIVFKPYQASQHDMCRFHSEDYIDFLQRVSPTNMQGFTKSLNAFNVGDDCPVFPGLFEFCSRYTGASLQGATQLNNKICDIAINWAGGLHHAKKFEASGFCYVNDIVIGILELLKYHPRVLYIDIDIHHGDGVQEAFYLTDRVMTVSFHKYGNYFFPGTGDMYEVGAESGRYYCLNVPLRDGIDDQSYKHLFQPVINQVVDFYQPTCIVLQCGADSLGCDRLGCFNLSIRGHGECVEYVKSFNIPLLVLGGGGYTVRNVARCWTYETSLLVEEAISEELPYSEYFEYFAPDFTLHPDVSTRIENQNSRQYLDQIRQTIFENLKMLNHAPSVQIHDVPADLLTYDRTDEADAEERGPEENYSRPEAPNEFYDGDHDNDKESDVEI
Cardio protect: modulators protecting cardiomyocytes from myocardial damage. hit rate 0.63% among 360,000. protection from H2O2 cell death, % at 20 µM. H9c2 cardiomyocytes, H2O2 injury protection, ATPLite, 2 h;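 active = compounds giving at least 50% protection of heart cells from peroxide-induced death in the single-dose screen, raw or plate-pattern-corrected value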
GRK2 aptamer HTS: blocks RNA aptamer binding to human GRK2. P25098. bead flow cytometry, FAM-aptamer displacement from GRK2. inhibition of aptamer binding, % at 10 µM. hit rate 0.59% among 330,000;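 active = inhibition of aptamer binding above 40%, roughly 3 SD of noise, on plates passing a quality check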;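 note: median bead fluorescence of bound FAM aptamer so fluorescent compounds give negative values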
Neddyl conf: confirmation of human cullin neddylation inhibitors; shares compounds with Neddyl block; TR-FRET cullin neddylation biochemical assay; calls only at 25 µM; hit rate 13% among 1,800; AID 652217; in the data active = inhibition above about 40%;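 note: neddylation substrate is the cullin 1 ring ligase complex with SKP2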
A number is an active result; 0 = inactive; - = no result given; + = active, no number.

SMILES	Neddyl block	HDAC3 inhib	Cardio protect	GRK2 aptamer HTS	Neddyl conf
COc1ccc(C2(O)CC3CCC(C2)N3c2nc(C)cc(C)c2C#N)cc1 (stereo unspecified)	38	0	0	0	0
CCOc1cc(C2NC(=O)c3ccccc3O2)ccc1OC (stereo unspecified)	44.3	0	0	0	0
Fc1cccc(CO/N=C/c2c(-c3ccccc3)nc3ccc(Cl)cn23)c1	0	0	0	0	-
COc1cc(-c2nnc(CSc3nnc(Nc4ccc(C(C)C)cc4)s3)o2)cc(OC)c1OC	42.8	0	0	0	0
Cc1cc(F)ccc1S(=O)(=O)Nc1ccccc1C(=O)NC1CCN(Cc2ccccc2)CC1	47	-	0	-	+
NS(=O)(=O)c1ccc(CNC(=O)C(c2ccccc2)c2ccccc2)cc1	0	0	0	0	-
COc1ccc(C(CNC(=O)c2cccc(NS(=O)(=O)c3ccc(Br)cc3)c2)N(C)C)cc1 (stereo unspecified)	0	0	0	0	-
O=C(Cc1n[nH]c(=O)c2ccccc12)OCC(=O)c1ccccc1Cl	0	0	0	0	-
Cc1cc(NC(=O)C2CCCC2)nc2c1c(=O)oc1ccccc12	0	0	0	0	-
CCOc1ccccc1CNc1ccc(N2CCOCC2)c(C(=O)O)c1	40.6	0	0	0	0
COc1ccc(-c2cc3ccc(OCc4nn[nH]n4)cc3oc2=O)cc1OC	57.7	0	0	0	+
CC(=O)c1ccc2c(c1)c(C#N)c1ccccc1[n+]2[O-]	41	-	0	-	+
Cn1nc(/C=C/c2ccccc2)ccc1=O	49.6	0	0	0	0
O=C(Nc1ccn(-c2ccccc2)n1)c1ccccc1Br	0	0	0	0	-
COC(=O)c1ccc2[nH]c3c(c2c1)CC(C)CC3 (stereo unspecified)	40	0	0	0	+
Cc1[nH]n(C2=NCCS2)c(=O)c1N=Nc1ccccc1	0	60	0	0	-
COc1ccc(S(=O)(=O)Nc2cc(SCC(=O)O)c(O)c3ccccc23)cc1	0	0	0	0	-
COc1ccc(C(C(=O)NCC2CCCO2)N(C(=O)c2snc(C(N)=O)c2N)c2ccccc2)cc1OC (stereo unspecified)	50.1	-	0	-	+
COc1ccc(NC(=O)CC2C(=O)N(C)C(=S)N2Cc2ccncc2)cc1 (stereo unspecified)	0	0	0	0	-
Cc1csc(NS(=O)(=O)c2cccc([N+](=O)[O-])c2)n1	0	0	0	0	-
Cc1ccccc1C(=O)Nc1nnc(S(=O)(=O)N(C)Cc2ccco2)s1	0	0	0	0	-
Cc1ccccc1-n1ccnc1SCC(=O)NCC1CCCO1 (stereo unspecified)	0	-	0	0	-
COC(=O)C(C#N)c1nc2ccccc2nc1N1CCCC1 (stereo unspecified)	0	0	0	0	-
COc1ccc(-c2cc(NC=O)c3ncc(-c4ccc(OC)c(OC)c4)n3c2)cc1OC	0	-	0	-	-
CCCCCNC(=O)C(c1ccncc1)n1c(=O)c(-c2ccccc2)nc2ccccc21 (stereo unspecified)	45	-	-	-	0
SMILES	Neddyl block	HDAC3 inhib	Cardio protect	GRK2 aptamer HTS	Neddyl conf
CN1CCc2c1nc1ccccc1c2NC(=O)CN1CCCC1	41.4	0	0	0	0
O=C(O)CCCC(=O)N1CCCC1	0	0	0	0	-
CC1(C(=O)OCC(=O)Nc2cc(S(=O)(=O)N3CCOCC3)ccc2Cl)CC1(Cl)Cl (stereo unspecified)	0	-	0	-	-
CN(C)c1cccc(C(=O)NCc2ccccc2Cl)c1	0	0	0	0	-
Cc1cccc(N(C(=O)c2snc(C(N)=O)c2N)C(C(=O)NCC2CCCO2)c2cccs2)c1 (stereo unspecified)	44.5	0	0	0	0
CCCCc1c(O)n2c(nc3ccccc32)[nH]c1=O	60	0	0	0	+
CC(=O)C(=Cc1cccc(C#N)c1)C(=O)c1ccccc1	0	-	0	-	-
COCCN(C(=O)c1snc(C(N)=O)c1N)C(C(=O)NC1CCCCC1)c1ccc(N(C)C)cc1 (stereo unspecified)	0	0	0	0	-
CCn1nc(C(=O)NCCc2ccc3c(c2)OCCO3)c2ccccc2c1=O	0	0	0	0	-
Cc1ccccc1C(=O)NC1CCN(Cc2ccccc2)CC1	0	0	0	0	-
O=C(NCCCCCCNC(=O)c1ccccc1O)c1ccccc1O	0	0	0	0	-
COC(=O)C1CCN(c2nc3ccccc3nc2C(C#N)C(=O)OCC(C)C)CC1 (stereo unspecified)	41.0	0	0	0	0
CCOC(=O)N1CCN(C(=O)c2ccc3nc(-c4ccccc4)c(-c4ccccc4)nc3c2)CC1	42	0	0	0	0
COc1ccccc1NC(=O)c1ccc(NC(=O)Cc2n[nH]c(=O)c3ccccc23)cc1	0	0	70	0	-
CCCN1CCN(C(=O)Cn2ncc3c([nH]c4ccc(C)cc43)c2=O)CC1	44.9	0	0	0	0
Cc1ccccc1CNC(=O)C(=O)Nc1nccs1	0	0	0	0	-
COc1ccccc1NS(=O)(=O)c1cccc(C(=O)N/N=C/c2ccc(C)o2)c1	0	0	0	0	-
Nc1c(C(=O)Nc2ccccc2)c2nc3ccccc3nc2n1CCCN1CCOCC1	56.6	0	0	0	+
CCC(C)(C)n1nnnc1C(c1cc2cc(C)cc(C)c2[nH]c1=O)N1CCN(C(=O)c2ccco2)CC1 (stereo unspecified)	0	0	0	0	-
CCSC1=C(C#N)C(c2ccc(C)o2)CC(=O)N1 (stereo unspecified)	40	0	0	0	0
CC(C)NCC(O)COCCOc1ccc(Cl)cc1 (stereo unspecified)	76	0	0	0	0
CC(=O)Nc1ccc(N/C(=N\S(=O)(=O)c2ccccc2)c2ccccc2)cc1	0	0	0	0	-
CCc1ccc(-c2cnc3nc[nH]c(=O)c3n2)cc1	58.5	0	0	0	+
COc1ccc2[nH]c(C(=O)O)c(NS(=O)(=O)c3ccc(F)cc3)c2c1	0	0	0	0	-
CCc1cc2c3c(c(=O)oc2cc1OCC(=O)OC)CCCC3	43.0	0	0	0	0
SMILES	Neddyl block	HDAC3 inhib	Cardio protect	GRK2 aptamer HTS	Neddyl conf
C/C(=N\NC(=O)c1ccc(N2CCCC2=O)cc1)c1ccccc1	0	0	0	0	-
COc1ccc(CCNC(=O)c2cc(C(=O)c3cc(Cl)ccc3O)cn(CCc3ccc(OC)cc3)c2=O)cc1	0	0	0	0	-
COc1cccc(N(C(=O)c2snc(C(N)=O)c2N)C(C(=O)NCC2CCCO2)c2ccc(F)cc2)c1 (stereo unspecified)	43.6	0	0	0	0
O=C(CCC(=O)N1CCN(S(=O)(=O)c2ccc(Cl)cc2)CC1)NCc1ccccc1	0	0	0	0	-
CN(C)c1cccc(C(=O)NCc2ccccc2)c1	41	0	0	0	0
CCCn1c(/N=C/c2c[nH]c3ccccc23)nc2ccccc21	0	0	0	0	-
CC(C)c1ccc(-c2nn(-c3ccccc3)cc2C2C(C#N)=C(N)OC3=C2C(=O)CC(C)(C)C3)cc1 (stereo unspecified)	0	0	0	0	-
CC1CC1C(=O)Nc1nc(-c2ccccn2)cs1 (stereo unspecified)	0	0	0	0	-
CCOC(=O)c1nsnc1NCCSC(=N)N	40.3	0	0	0	0
Cc1cccc(NS(=O)(=O)c2ccc(C)c(C(=O)NCCCN3CCOCC3)c2)c1	0	-	0	-	-
O=C(O)CCn1c(CO)nc2ccccc21	0	0	0	0	-
C[C@H](O)[C@@H]1C(=O)N2CCc3c([nH]c4ccccc34)[C@@H]2C[C@@H]1N(C)Cc1ccc(Cl)cc1	44	-	0	-	0
COc1ccc(C(=O)n2cc(C(=O)c3cc(C)ccc3O)cn2)cc1OC	44	53	0	0	-
COc1cc(OC)cc(-c2c(C#Cc3ccsc3)c3cc(-c4ccccc4OC)ccc3n2C)c1	0	0	0	0	-
COC(=O)c1c(NC(NC(C)=O)C(Cl)(Cl)Cl)sc2c1CCCC2 (stereo unspecified)	0	0	0	0	-
O=C(CSc1nc2ccccc2c(=O)[nH]1)c1ccccc1	0	0	51	0	-

Bioassay records from PubChem BioAssay.
